From the supplement of paper PMC8371130
Counter-ions that a name gives are not always drawn.

System: HL-1
Experiment: relative cell viability (CellTiter-Glo) vs DMSO control (% of DMSO control); higher = more viable cells
Procedure, shortened: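 HL-1 mouse atrial cardiomyocytes were plated in 384-well plates at 1000 cells per well together with compounds at 40, 200, 1000 or 5000 nM in 0.01% DMSO. One day later, cells went to a hypoxic workstation (1% O2) for 48 h, then were reoxygenated for 24 h in a normal incubator, or stayed in normoxia for the same time. Cell viability was read by CellTiter-Glo luminescence and normalised to vehicle-treated control cells.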

[1] = oxygen condition: hypoxia 48 h (1% O2) + reoxygenation 24 h, 40 nM
[2] = oxygen condition: hypoxia 48 h (1% O2) + reoxygenation 24 h, 200 nM
[3] = oxygen condition: hypoxia 48 h (1% O2) + reoxygenation 24 h, 1000 nM
[4] = oxygen condition: hypoxia 48 h (1% O2) + reoxygenation 24 h, 5000 nM
[5] = oxygen condition: normoxia 72 h, 40 nM
[6] = oxygen condition: normoxia 72 h, 200 nM
[7] = oxygen condition: normoxia 72 h, 1000 nM
[8] = oxygen condition: normoxia 72 h, 5000 nM

Compound | relative cell viability [1] | relative cell viability [2] | relative cell viability [3] | relative cell viability [4] | relative cell viability [5] | relative cell viability [6] | relative cell viability [7] | relative cell viability [8]
O=C(CCNNC(=O)c1ccncc1)NCc1ccccc1 [Nialamide] | 107 | 109 | 108 | 113 | 96.2 | 105 | 104 | 138
COc1cccc2c1C(=O)c1c(O)c3c(c(O)c1C2=O)C[C@@](O)(C(=O)CO)C[C@@H]3O[C@H]1C[C@H](N)[C@@H](O)[C@H](C)O1 [Epirubicin Hydrochloride] | 96.8 | 102 | 107 | 91.5 | 93.5 | 97.6 | 91.7 | 96.4
CCCCC[C@H](O)/C=C/[C@H]1[C@H](O)CC(=O)[C@@H]1CCCCCCC(=O)O [Alprostadil] | 104 | 106 | 107 | 107 | 108 | 102 | 111 | 101
CN(C)CCCN1c2ccccc2Sc2ccc(Cl)cc21 [Chlorpromazine] | 104 | 103 | 106 | 107 | 97.1 | 100 | 106 | 117
NS(=O)(=O)Cc1noc2ccccc12 [Zonisamide] | 105 | 108 | 107 | 115 | 108 | 112 | 116 | 103
OC[C@@H](O)[C@@H](O)[C@H](O)[C@H](O)CO [D-Mannitol] | 102 | 86.9 | 113 | 113 | 106 | 98.9 | 108 | 87.3
Cl.N=C(N)NCCC[C@H](N)C(=O)O [L-Arginine HCl] | 97.5 | 104 | 104 | 118 | 100 | 104 | 108 | 107
CC1=NN(c2ccc(C)c(C)c2)C(=O)/C1=N\Nc1cccc(-c2cccc(C(=O)O)c2)c1O [Eltrombopag] | 105 | 86 | 109 | 107 | 106 | 112 | 111 | 108
Nc1nc(=O)c2c([nH]1)NCC(CNc1ccc(C(=O)N[C@@H](CCC(=O)O)C(=O)O)cc1)N2C=O (stereo partly drawn) [Leucovorin Calcium] | 106 | 111 | 110 | 104 | 98 | 101 | 102 | 95.3
Cc1nc2c([nH]1)-c1ccccc1N(C(=O)c1ccc(NC(=O)c3ccccc3-c3ccccc3)cc1)CC2 [Conivaptan HCl] | 100 | 98.8 | 46.4 | 47.7 | 98 | 84.2 | 89.2 | 36.5
O=C(O)c1cccnc1 [Niacin] | 107 | 107 | 98 | 109 | 110 | 111 | 106 | 93.9
CN(C)C/C=C/C(=O)Nc1cc2c(Nc3ccc(F)c(Cl)c3)ncnc2cc1O[C@H]1CCOC1 [Afatinib] | 102 | 107 | 85.9 | 64.7 | 102 | 102 | 72.5 | 17.6
CCc1ccc(CCOc2ccc(CC3SC(=O)NC3=O)cc2)nc1 (stereo not drawn) [Pioglitazone hydrochloride] | 106 | 97.2 | 103 | 106 | 94.5 | 97.9 | 101 | 103
CN(Cc1cc(Br)cc(Br)c1N)C1CCCCC1 [Bromhexine HCl] | 97.5 | 96.2 | 99.9 | 102 | 104 | 108 | 98.4 | 108
S=c1[nH]cnc2nc[nH]c12 [Mercaptopurine] | 112 | 104 | 111 | 99.1 | 103 | 103 | 108 | 103
CCC[C@@H]1C[C@@H](C(=O)N[C@@H]([C@H]2O[C@H](SC)[C@H](O)[C@@H](O)[C@H]2O)[C@H](C)Cl)N(C)C1 [Clindamycin hydrochloride] | 98.5 | 93.8 | 91.3 | 102 | 102 | 98 | 100 | 86.2
O=C(O)Cc1ccccc1Nc1c(Cl)cccc1Cl [Diclofenac] | 97.6 | 112 | 103 | 109 | 100 | 105 | 105 | 109
COc1ccc2cc1Oc1ccc(cc1)C[C@H]1c3c(cc4c(c3Oc3cc5c(cc3OC)CCN(C)[C@@H]5C2)OCO4)CCN1C [Cepharanthine] | 98.8 | 91.7 | 87 | 49.8 | 99.4 | 86.8 | 87.5 | 11.3
CC1=NN(c2ccccc2)C(=O)C1 [Edaravone] | 101 | 97.7 | 95.2 | 108 | 95.7 | 95.9 | 98.9 | 103
CCN(CC)CCNC(C(=O)OCCC(C)C)c1ccccc1 (stereo not drawn) [Camylofin Chlorhydrate] | 108 | 103 | 106 | 109 | 101 | 100 | 103 | 110
Cc1ccccc1C(=O)Nc1ccc(C(=O)N2CCCC(O)c3cc(Cl)ccc32)c(C)c1 (stereo not drawn) [Tolvaptan] | 97.3 | 104 | 104 | 110 | 96.7 | 104 | 106 | 108
